For orientation: AC50 means the concentration giving half of the maximal activity seen.

The source of these data is PubChem BioAssay (EPA / NIEHS).

A short description of test [1]: ACEA_ER_80hr: ACEA Biosciences xCELLigence Real-Time Cell Analysis on Estrogen Receptor Agonism for Proliferation (AID 2282667; active = hit-call score of the fitted dose curve at least 0.9, where 1 is the maximum). The following applies: T47D proliferation, impedance (xCELLigence), 80 h. The essentials:
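Estrogen-driven proliferation is captured as electrode impedance in T47D cells 80 h after compound addition. Test articles ran at 8 concentrations, 1:4 dilutions from 100 uM final, in two replicate plates.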

Test [2] in a line: APR_HepG2_CellCycleArrest_24hr: Apredica 24-hour HepG2 Assay for Cell Cycle Arrest (AID 2282905).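 Note: cell cycle arrest scored as ratio of 2N to 4N nuclear DNA content.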 The following applies: imaging, actives raise or lower the signal. In outline: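 After 24 h exposure at 0.39–200 uM in 0.5% DMSO, fixed cells received Hoechst 33342 staining. Imaging quantified per-nucleus DNA content; gain or loss fitted against DMSO controls.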
Test [3] can be described thus: APR_HepG2_CellLoss_24hr: Apredica 24-hour HepG2 Assay for Cell Loss (AID 2282908).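 For AC50: fit in both directions so a hit may be cell loss or gain.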 The following applies: high-content imaging. The essentials:
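Nuclei stained with Hoechst 33342 after formaldehyde fixation (3.7%) were imaged at 20x to count cells. Exposure lasted 24 hr, at ten concentrations from 0.39 to 200 uM in duplicate, with 0.5% v/v DMSO. Fit bidirectional, relative to DMSO.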

Test [4] can be described thus: APR_HepG2_MicrotubuleCSK_24hr: Apredica 24-hour HepG2 Assay for Microtubule CSK Stabilty (AID 2282909). The following applies: HepG2 microtubule cytoskeleton imaging, actives raise or lower the signal. In outline: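 Fixed HepG2 cells were stained for alpha-tubulin and imaged after 24 hr exposure to ten concentrations spanning 0.39–200 uM in 0.5% DMSO. Signal change was fitted in both directions relative to DMSO; taxol was the positive control.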

Test [5] can be described thus: APR_HepG2_MitoticArrest_24hr: Apredica 24-hour HepG2 Assay for Mitotic Arrest (AID 2282910). The note with it: high-content imaging, actives raise or lower the signal. The essentials: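 HepG2, 24 hr dosing, 0.39–200 uM, 0.5% DMSO final. Formaldehyde-fixed, Triton-permeabilised, anti-phospho-histone H3 plus Hoechst. ArrayScan imaging at 20x; bidirectional fit vs DMSO baseline.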

The nature of test [6]: APR_HepG2_MitoMembPot_24hr: Apredica 24-hour HepG2 Assay for Mitochondrial Membrane Potential (AID 2282911). The following applies: imaging, actives raise or lower the signal. The essentials: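 Mitochondrial dye uptake (MitoTracker Red CMXRos, 250 nM, 30 min pre-fixation) in HepG2 after 24 hr compound exposure, 0.39–200 uM; ArrayScan images at 20x, activity fitted in both directions relative to DMSO.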

Test [7] can be described thus: APR_HepG2_CellCycleArrest_72hr: Apredica 72-hour HepG2 Assay for Cell Cycle Arrest (AID 2282914). The note with it: high-content imaging, actives raise or lower the signal. In outline:
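Using multiplexed high-content imaging, HepG2 nuclei stained with Hoechst 33342 (2 ug/mL) were analysed for DNA content after fixation and permeabilization. Treatment lasted 72 hr across 0.39–200 uM in duplicate with final DMSO 0.5% v/v; DMSO served as negative control.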

Test [8] in a line: APR_HepG2_CellLoss_72hr: Apredica 72-hour HepG2 Assay for Cell Loss (AID 2282915). The following applies: high-content imaging. The essentials: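 HepG2 cells exposed 72 h to compound at 0.39–200 uM (10 concentrations, duplicate) in 0.5% DMSO. Fixed with 3.7% formaldehyde and Hoechst 33342-stained. Imaged at 20x; nuclear count gives cell number, fitted bidirectionally versus DMSO.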

Test [9] can be described thus: APR_HepG2_P-H2AX_72hr: Apredica 72-hour HepG2 Assay for H2AX Phosphorylation (AID 2282916).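 Note: phospho-histone H2A.x immunostain intensity per cell marking DNA damage.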 The following applies: imaging, actives raise or lower the signal. The essentials: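 Phospho-histone H2A.x immunofluorescence, multiplexed with Hoechst and c-Jun, quantified by high-content imaging. Compounds applied to HepG2 for 72 h across ten concentrations (0.39–200 uM, 0.5% DMSO), in duplicate; DMSO baseline.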

Test [10] in a line: APR_HepG2_MitoMembPot_72hr: Apredica 72-hour HepG2 Assay for Mitochondrial Membrane Potential (AID 2282917). The following applies: imaging, actives raise or lower the signal. In outline: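 HepG2 cells dosed 72 hr with compound at 0.39–200 uM in duplicate, 0.5% v/v DMSO final. Mitochondria stained with 250 nM MitoTracker Red CMXRos for 30 min before formaldehyde fixation, imaged by high-content fluorescence; bidirectional fit versus DMSO.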

The nature of test [11]: APR_HepG2_MitoticArrest_72hr: Apredica 72-hour HepG2 Assay for Mitotic Arrest (AID 2282918). The note with it: high-content imaging, actives raise or lower the signal. In outline: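 Using high-content imaging of fixed HepG2 cells, phospho-histone H3 signal was measured following a 72 hr incubation with ten-point compound dilutions up to 200 uM. DMSO served as the negative control and baseline for bidirectional curve fitting.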

The nature of test [12]: APR_HepG2_MicrotubuleCSK_72hr: Apredica 72-hour HepG2 Assay for Microtubule CSK Stabilty (AID 2282919). The following applies: HepG2 microtubule cytoskeleton, high-content imaging, actives raise or lower the signal. The essentials: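 HepG2, 72 hr cmpd exposure, 0.39–200 uM (10 pts, duplicate), 0.5% DMSO. 3.7% formaldehyde fix, 0.5% Triton perm, anti-alpha-tubulin/Cy5 plus Hoechst. HCS fluorescence intensity; bidirectional fit vs DMSO baseline; taxol as positive control.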

Test [13] in a line: APR_HepG2_P-H2AX_24hr: Apredica 24-hour HepG2 Assay for H2AX Phosphorylation (AID 2282920). The following applies: high-content imaging, actives raise or lower the signal. The essentials: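 Human HepG2 liver cells, treated 24 hr with test chemicals (0.39–200 uM, final DMSO 0.5% v/v), are fixed and co-stained for phospho-H2A.x and c-Jun with Hoechst. Imaged intensity is fitted in both directions against DMSO controls.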

Test [14] can be described thus: APR_HepG2_StressKinase_72hr: Apredica 72-hour HepG2 Assay for Stress Kinase (AID 2282921). The following applies: HepG2 stress kinase (phospho-c-Jun) imaging, actives raise or lower the signal. In outline:
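Stress kinase signal is phospho-c-Jun immunofluorescence (1:500 primary, Cy3 secondary) in fixed, permeabilized human HepG2 cells imaged at 20x. Exposure lasted 72 hr over ten concentrations from 0.39 to 200 uM, 0.5% DMSO, in duplicate. Bidirectional fit versus DMSO.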

A short description of test [15]: APR_HepG2_StressKinase_24hr: Apredica 24-hour HepG2 Assay for Stress Kinase (AID 2282922). The following applies: HepG2 stress kinase (phospho-c-Jun) imaging, actives raise or lower the signal. The essentials:
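Read-out: phospho-c-Jun immunofluorescence (Cy3 secondary) quantified by high-content imaging at 20x, nuclei defined by Hoechst 33342. Human HepG2 liver cells dosed 24 hr, 0.39–200 uM, DMSO 0.5% v/v; gain or loss of signal fitted relative to DMSO.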

A short description of test [16]: APR_HepG2_MitoMass_72hr: Apredica 72-hour HepG2 Assay for Mitochondrial Mass (AID 2282924).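 Note: MitoTracker Red CMXRos stain intensity per cell imaged as mitochondrial mass.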 The note with it: high-content imaging, actives raise or lower the signal. The essentials:
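Read-out: MitoTracker Red fluorescence intensity from automated imaging (20x, six fields per well) in human HepG2 liver cells. Dosing ran 72 hr, 0.39–200 uM, 0.5% DMSO; bidirectional curve fitting versus DMSO baseline.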

Test [17] is described as follows: APR_HepG2_NuclearSize_72hr: Apredica 72-hour HepG2 Assay for Nuclear Size (AID 2282925). The note with it: high-content imaging, actives raise or lower the signal. In outline: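 Read-out: nuclear diameter from Hoechst 33342 images (ArrayScan, 20x, six fields/well), via cell-cycle image analysis. HepG2 were dosed 0.39–200 uM for 72 hr in 0.5% DMSO. Bidirectional fit relative to DMSO.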

Test [18] in a line: APR_HepG2_p53Act_24hr: Apredica 24-hour HepG2 Assay for p53 Activation (AID 2282913).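 Note: p53 protein immunofluorescence averaged per cell in HepG2 with Hoechst nuclei.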 The note with it: high-content imaging, actives raise or lower the signal. The essentials:
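Following 24 hr dosing of HepG2 at 0.39–200 uM, the cells undergo formaldehyde fixation, Triton permeabilization and multiplexed antibody labeling that includes p53 (Cy5). Signal from the imaging is referenced to DMSO solvent controls.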

Test [19] can be described thus: APR_HepG2_MitoMass_24hr: Apredica 24-hour HepG2 Assay for Mitochondrial Mass (AID 2282912). The note with it: high-content imaging, actives raise or lower the signal. The essentials: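 Endpoint is MitoTracker Red CMXRos (250 nM, 30 min, pre-fixation) intensity from 20x high-content imaging, nuclei located by Hoechst. Human HepG2 cells received ten concentrations from 0.39 to 200 uM in 0.5% DMSO for 24 hr, duplicate wells. Bidirectional fit relative to DMSO.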

Results filed as inconclusive are left out. The source made the active and inactive calls. Rule for the calls, unless noted: active = hit-call score of the fitted dose curve at least 0.9, where 1 is the maximum; inactive = score below 0.9.

As to `CCCOc1ccc(S(=O)(=O)N2CCN(CC)CC2)cc1-c1nc2c(CC)n(Cc3ccccn3)nc2c(=O)[nH]1`, the call in test [1], in test [2], in test [3], in test [4], in test [5] and in [6] was inactive. The call in [7], in test [10], in test [12], in [13], in test [14] and in test [15] was inactive. The compound was called inactive in test [16] and in test [17]. Also, the AC50 in test [8] was 88.5 µM (active); in test [9], 99.7 µM (active); in test [11], 90.2 µM (active).
On to `CC(C)c1nnc2ccc(-c3ocnc3-c3cc(F)ccc3F)cn12`, for which the outcome in test [1], in test [3], in test [5], in [18], in [8] and in test [9] was inactive. Moreover, the result in test [10], in [11], in test [13], in test [14], in test [15] and in test [16] was inactive. The AC50 in test [6] was 58.6 nM (active).
For `O=C1CN(N=Cc2ccc([N+](=O)[O-])o2)C(=O)N1`, the compound was called inactive in [1], in test [5], in [6], in [19], in test [10] and in [14]. For the same compound, the call in test [15] was inactive. Also, the half-maximal activity concentration (AC50) is 33.6 µM (active) in test [3]; 58.6 µM (active) in test [18]; 41.9 µM (active) in [8]; 65.2 µM (active) in [9]; 58.3 µM (active) in test [11]; 56.7 µM (active) in test [13]. Further, the concentration at half-maximal activity (AC50) in test [16] is 90.5 µM (active).
For `C=CN1CCCC1=O`, the call in test [1], in [2], in [3], in test [4], in test [5] and in [6] was inactive. In addition, the compound was classed as inactive in test [18], in test [7], in test [8], in test [9], in [10] and in test [11]. The compound was classed as inactive in test [12], in test [13], in test [14], in [15], in [16] and in test [17].
As to `CC[C@H](C)C(=O)O[C@H]1C[C@H](O)C=C2C=C[C@H](C)[C@H](CC[C@@H](O)C[C@@H](O)CC(=O)O)[C@H]21`, the call in test [1], in test [2], in test [3], in test [4], in test [5] and in [6] was inactive. Besides, the compound was classed as inactive in test [8], in [9], in test [10], in test [11], in test [12] and in test [13]. In addition, the call in test [14], in test [15], in test [16] and in test [17] was inactive.
As to `CCOC(N)=O`, the compound was classed as inactive in test [1], in [2], in [3], in test [4], in [5] and in test [6]. For the same compound, the outcome in test [18], in test [8], in test [9], in test [10], in test [11] and in test [12] was inactive. The call in test [13], in test [14], in test [15], in test [16] and in test [17] was inactive.
For the compound `COS(C)(=O)=O`, the outcome in [1], in test [2], in test [3], in [4], in [5] and in [6] was inactive. The result in test [7], in test [8], in test [9], in [10], in test [11] and in test [12] was inactive. Further, the result in [13], in test [14], in test [15], in test [16] and in test [17] was inactive.
